From the supplement of paper PMC10849652
Targets with a hit are over-represented here; the source holds about 7,900 in all. About 0.6% of all pairs of compound and target were hits. Unmarked numbers belong to inactive results.

Assays:
Experiment in all cases: log2 fold change, soluble protein after heating vs DMSO (PISA); higher = thermal stabilisation; K562 cells, 10 uM, 30 min; active = over 0.2 and 3.5 SD of the protein, either way, in both replicates (recomputed)
[1] = compound: CS(=O)(=O)c1ccc(-c2cnc(N)c(C(=O)Nc3ccccc3)n2)cc1
Outline: (§1)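 K562 cells at 2×10^6 cells/mL were exposed to 10 μM compound for 30 min, then aliquots were heated for 3 min across 48°C-58°C, pooled, and extracted in PBS containing 0.5% NP-40 at 4°C. The supernatant after 21,000xg for 90 min was taken as soluble protein and measured by TMTpro 16plex LC-MS/MS with channel sums equalised. Thermal stability is reported relative to control samples, with values from duplicates. Fold changes are given on a log2 scale.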

[2] = compound: C[C@@H](Oc1cc(-c2cnn(C3CCNCC3)c2)cnc1N)c1c(Cl)ccc(F)c1Cl [crizotinib]
Outline: as §1

[3] = compound: C[C@@H]1COCCN1C2=NC(=NC(=C2)C3(CC3)S(=O)(=O)C)C4=C5C=CNC5=CC=C4
Outline: as §1

[4] = compound: C[C@H](C1=CC=C(C=C1)C(=O)NC2=C3C=CNC3=NC=C2)N
Outline: as §1

[5] = compound: C[C@H](Nc1ncnc2nc[nH]c12)c1cc2cccc(Cl)c2c(=O)n1-c1ccccc1 [duvelisib]
Outline: as §1

[6] = compound: Cc1cc(Nc2cc(CN3CCOCC3)c3nc(C)c(Cc4ccc(Cl)cc4F)n3n2)n[nH]1 [gandotinib]
Outline: as §1

[7] = compound: Cc1cc(Nc2cc(N3CCN(C)CC3)nc(Sc3ccc(NC(=O)C4CC4)cc3)n2)n[nH]1 [tozasertib]
Outline: as §1

[8] = compound: Cc1cc(SCc2sc(-c3ccc(C(F)(F)F)cc3)nc2C)ccc1OCC(=O)O
Outline: as §1

[9] = compound: Cc1ccc(-n2nc(C(C)(C)C)cc2NC(=O)Nc2ccc(OCCN3CCOCC3)c3ccccc23)cc1 [doramapimod]
Outline: as §1

[10] = compound: Cc1ccc(C(=O)N(CCCN)[C@@H](c2nc3cc(Cl)ccc3c(=O)n2Cc2ccccc2)C(C)C)cc1 [ispinesib]
Outline: as §1

[11] = compound: Cc1ccc(NC(=O)c2ccc(CN3CC[C@H](N(C)C)C3)c(C(F)(F)F)c2)cc1Nc1nccc(-c2cncnc2)n1 [bafetinib]
Outline: as §1

[12] = compound: Cc1cccc(CC(=O)N2CCc3c2ccc(-c2cn(C)c4ncnc(N)c24)c3F)n1
Outline: as §1

[13] = compound: Cc1cn(-c2cc(NC(=O)c3ccc(C)c(Nc4nccc(-c5cccnc5)n4)c3)cc(C(F)(F)F)c2)cn1 [nilotinib]
Outline: as §1

[14] = compound: Cc1nc(Nc2n[nH]c3c2CN(C(=O)N[C@H](CN(C)C)c2ccccc2)C3(C)C)c2sccc2n1
Outline: as §1

[15] = compound: Cc1nc(Nc2ncc(C(=O)Nc3c(C)cccc3Cl)s2)cc(N2CCN(CCO)CC2)n1 [dasatinib]
Outline: as §1

[16] = compound: Cc1ncc(-c2ccnc(Nc3ccc(S(C)(=O)=O)cc3)n2)n1C(C)C
Outline: as §1

[17] = compound: Cn1cc(-c2ccc3c(c2)CCN3C(=O)Cc2cccc(C(F)(F)F)c2)c2c(N)ncnc21
Outline: as §1

[18] = compound: Cn1cc(-c2ccc3nnc(C(F)(F)c4ccc5ncccc5c4)n3n2)cn1
Outline: as §1

[19] = compound: Cn1cncc1[C@@](N)(c1ccc(Cl)cc1)c1ccc2c(c1)c(-c1cccc(Cl)c1)cc(=O)n2C [tipifarnib]
Outline: as §1

[20] = compound: FC(F)(F)c1ccc(/C=C/c2nc(COc3ccc(CCCCn4ccnn4)cc3)co2)cc1 [mubritinib]
Outline: as §1

Chain of UniProt P51151 (P51151 whole entry, looked up): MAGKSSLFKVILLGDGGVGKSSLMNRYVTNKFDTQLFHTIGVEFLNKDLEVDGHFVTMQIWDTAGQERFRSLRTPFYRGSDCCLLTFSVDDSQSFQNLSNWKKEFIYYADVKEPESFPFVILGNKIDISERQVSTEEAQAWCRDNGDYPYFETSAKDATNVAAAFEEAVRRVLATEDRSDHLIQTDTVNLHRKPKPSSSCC
Chain of UniProt Q6NUM9 (Q6NUM9 whole entry, looked up): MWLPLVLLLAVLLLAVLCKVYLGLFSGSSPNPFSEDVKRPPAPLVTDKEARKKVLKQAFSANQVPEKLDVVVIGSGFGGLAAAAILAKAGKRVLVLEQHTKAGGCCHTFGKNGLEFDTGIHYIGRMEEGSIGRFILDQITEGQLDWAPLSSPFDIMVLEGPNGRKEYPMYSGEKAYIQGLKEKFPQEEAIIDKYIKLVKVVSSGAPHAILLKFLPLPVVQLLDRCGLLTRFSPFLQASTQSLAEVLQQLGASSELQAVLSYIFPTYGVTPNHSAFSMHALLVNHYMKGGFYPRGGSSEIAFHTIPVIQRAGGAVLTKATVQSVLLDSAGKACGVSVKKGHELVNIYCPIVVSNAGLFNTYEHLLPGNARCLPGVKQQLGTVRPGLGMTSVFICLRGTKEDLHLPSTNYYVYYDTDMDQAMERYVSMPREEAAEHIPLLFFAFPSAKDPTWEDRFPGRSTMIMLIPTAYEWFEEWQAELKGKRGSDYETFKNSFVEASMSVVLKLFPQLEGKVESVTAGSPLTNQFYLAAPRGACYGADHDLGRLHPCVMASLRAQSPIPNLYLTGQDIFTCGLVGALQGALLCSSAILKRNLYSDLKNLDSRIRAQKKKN
Chain of UniProt Q5PRF9 (Q5PRF9 whole entry, looked up): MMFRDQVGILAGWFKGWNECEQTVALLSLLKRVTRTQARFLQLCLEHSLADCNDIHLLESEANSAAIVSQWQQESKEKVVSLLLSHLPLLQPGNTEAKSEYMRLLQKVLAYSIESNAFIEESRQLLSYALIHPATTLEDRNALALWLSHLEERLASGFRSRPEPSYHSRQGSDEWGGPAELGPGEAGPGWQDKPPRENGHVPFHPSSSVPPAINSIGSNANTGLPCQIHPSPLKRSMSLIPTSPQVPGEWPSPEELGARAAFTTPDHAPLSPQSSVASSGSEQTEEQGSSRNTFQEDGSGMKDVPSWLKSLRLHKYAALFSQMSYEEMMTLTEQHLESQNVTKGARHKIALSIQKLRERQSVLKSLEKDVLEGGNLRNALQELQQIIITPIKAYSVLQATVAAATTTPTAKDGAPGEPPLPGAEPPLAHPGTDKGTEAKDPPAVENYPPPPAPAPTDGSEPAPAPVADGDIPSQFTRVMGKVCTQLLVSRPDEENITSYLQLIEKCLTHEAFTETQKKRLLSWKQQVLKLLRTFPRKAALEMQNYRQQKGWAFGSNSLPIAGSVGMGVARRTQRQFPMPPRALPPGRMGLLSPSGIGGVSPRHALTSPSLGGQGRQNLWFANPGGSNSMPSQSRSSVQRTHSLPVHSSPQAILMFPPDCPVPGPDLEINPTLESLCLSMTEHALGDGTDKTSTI
Chain of UniProt Q9GZR1 (Q9GZR1 whole entry, looked up): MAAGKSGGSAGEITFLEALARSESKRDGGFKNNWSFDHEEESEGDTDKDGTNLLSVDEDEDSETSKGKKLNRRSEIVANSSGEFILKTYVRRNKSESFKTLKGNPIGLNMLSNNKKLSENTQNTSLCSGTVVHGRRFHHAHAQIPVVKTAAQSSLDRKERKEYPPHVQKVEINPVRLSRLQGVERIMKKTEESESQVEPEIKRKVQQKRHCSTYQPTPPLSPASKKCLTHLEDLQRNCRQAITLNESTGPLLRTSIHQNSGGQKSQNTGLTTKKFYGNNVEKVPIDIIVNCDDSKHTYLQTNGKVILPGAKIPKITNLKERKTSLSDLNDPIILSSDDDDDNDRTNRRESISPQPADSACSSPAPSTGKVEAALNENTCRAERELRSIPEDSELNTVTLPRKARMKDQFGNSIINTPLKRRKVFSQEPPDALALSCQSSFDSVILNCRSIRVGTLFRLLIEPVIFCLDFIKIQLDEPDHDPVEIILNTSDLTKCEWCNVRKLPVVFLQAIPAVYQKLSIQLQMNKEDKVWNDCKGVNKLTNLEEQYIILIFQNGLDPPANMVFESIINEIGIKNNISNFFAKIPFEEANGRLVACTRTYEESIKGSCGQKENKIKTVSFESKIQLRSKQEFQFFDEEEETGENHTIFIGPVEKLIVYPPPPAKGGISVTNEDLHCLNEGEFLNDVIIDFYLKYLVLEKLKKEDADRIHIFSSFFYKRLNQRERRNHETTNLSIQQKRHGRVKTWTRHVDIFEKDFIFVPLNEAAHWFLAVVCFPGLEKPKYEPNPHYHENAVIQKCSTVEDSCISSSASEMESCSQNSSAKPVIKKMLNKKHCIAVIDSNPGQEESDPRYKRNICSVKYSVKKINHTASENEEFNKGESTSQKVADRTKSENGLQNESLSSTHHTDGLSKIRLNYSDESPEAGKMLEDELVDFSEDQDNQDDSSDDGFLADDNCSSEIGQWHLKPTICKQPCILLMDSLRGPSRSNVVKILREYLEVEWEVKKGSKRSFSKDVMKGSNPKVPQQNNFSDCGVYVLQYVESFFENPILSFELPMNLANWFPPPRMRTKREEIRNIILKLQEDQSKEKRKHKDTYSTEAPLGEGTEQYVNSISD
Chain of UniProt Q8WXD2 (Q8WXD2 whole entry, looked up): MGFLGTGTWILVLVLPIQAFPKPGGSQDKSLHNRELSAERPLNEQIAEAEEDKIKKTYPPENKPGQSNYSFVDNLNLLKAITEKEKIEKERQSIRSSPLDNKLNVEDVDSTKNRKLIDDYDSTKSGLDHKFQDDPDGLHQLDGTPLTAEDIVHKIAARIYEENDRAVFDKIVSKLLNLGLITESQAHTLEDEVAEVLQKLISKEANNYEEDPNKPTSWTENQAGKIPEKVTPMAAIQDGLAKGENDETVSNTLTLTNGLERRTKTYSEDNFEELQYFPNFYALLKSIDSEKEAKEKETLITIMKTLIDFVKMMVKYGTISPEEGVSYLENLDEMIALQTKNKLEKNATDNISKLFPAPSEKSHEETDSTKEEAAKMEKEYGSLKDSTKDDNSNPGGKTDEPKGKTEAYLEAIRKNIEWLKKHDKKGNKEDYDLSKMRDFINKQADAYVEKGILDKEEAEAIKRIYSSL
Chain of UniProt P46063 (P46063 whole entry, looked up): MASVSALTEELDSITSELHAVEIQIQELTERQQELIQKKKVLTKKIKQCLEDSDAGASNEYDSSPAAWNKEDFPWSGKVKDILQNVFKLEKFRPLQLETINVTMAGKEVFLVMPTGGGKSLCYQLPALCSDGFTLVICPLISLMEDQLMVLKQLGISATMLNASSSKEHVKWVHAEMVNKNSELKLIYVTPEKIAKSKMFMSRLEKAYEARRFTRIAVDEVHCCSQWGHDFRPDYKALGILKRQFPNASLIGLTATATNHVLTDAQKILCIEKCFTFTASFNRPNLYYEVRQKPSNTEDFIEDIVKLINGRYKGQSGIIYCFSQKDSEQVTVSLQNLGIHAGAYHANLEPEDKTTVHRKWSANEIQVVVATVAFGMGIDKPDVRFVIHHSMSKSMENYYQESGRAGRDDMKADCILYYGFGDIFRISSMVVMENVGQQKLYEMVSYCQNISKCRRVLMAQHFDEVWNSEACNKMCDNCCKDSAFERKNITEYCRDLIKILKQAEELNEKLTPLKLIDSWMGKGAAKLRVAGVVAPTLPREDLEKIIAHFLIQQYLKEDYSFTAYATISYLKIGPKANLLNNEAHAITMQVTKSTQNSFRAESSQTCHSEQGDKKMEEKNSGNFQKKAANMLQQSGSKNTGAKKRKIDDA
Chain of UniProt Q5T8P6 (Q5T8P6 whole entry, looked up): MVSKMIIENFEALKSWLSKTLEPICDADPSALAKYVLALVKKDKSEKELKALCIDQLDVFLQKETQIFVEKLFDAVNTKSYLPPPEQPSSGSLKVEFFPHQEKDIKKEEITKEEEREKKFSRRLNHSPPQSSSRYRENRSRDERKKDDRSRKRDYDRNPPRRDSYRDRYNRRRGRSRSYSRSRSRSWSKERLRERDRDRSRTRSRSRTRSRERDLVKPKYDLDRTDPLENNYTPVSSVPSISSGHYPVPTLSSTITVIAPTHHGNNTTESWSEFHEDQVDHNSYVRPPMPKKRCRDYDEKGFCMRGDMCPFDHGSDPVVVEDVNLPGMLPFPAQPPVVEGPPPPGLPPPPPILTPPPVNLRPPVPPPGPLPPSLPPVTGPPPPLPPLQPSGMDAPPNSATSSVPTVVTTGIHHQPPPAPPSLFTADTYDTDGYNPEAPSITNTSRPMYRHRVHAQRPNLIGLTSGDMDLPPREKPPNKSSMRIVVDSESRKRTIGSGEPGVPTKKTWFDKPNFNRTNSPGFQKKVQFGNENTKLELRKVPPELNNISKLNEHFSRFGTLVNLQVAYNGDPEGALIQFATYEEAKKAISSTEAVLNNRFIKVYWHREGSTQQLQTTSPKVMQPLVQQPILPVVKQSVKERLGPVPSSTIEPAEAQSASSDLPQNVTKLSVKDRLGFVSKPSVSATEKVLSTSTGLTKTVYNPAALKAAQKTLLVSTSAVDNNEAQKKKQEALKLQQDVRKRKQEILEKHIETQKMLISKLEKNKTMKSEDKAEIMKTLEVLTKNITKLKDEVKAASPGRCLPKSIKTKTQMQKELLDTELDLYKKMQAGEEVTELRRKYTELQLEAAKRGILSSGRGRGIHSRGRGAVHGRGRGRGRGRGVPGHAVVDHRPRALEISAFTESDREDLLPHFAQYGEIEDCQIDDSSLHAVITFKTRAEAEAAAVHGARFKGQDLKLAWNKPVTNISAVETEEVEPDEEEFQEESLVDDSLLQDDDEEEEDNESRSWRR
Chain of UniProt Q92930 (Q92930 whole entry, looked up): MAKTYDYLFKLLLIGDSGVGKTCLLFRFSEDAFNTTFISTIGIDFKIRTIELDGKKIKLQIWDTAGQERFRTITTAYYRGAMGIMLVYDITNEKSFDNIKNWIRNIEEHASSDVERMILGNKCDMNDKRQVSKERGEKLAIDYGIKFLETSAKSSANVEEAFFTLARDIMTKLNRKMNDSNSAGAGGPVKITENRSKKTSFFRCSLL

Target | log2 fold change [1] | log2 fold change [2] | log2 fold change [3] | log2 fold change [4] | log2 fold change [5] | log2 fold change [6] | log2 fold change [7] | log2 fold change [8] | log2 fold change [9] | log2 fold change [10] | log2 fold change [11] | log2 fold change [12] | log2 fold change [13] | log2 fold change [14] | log2 fold change [15] | log2 fold change [16] | log2 fold change [17] | log2 fold change [18] | log2 fold change [19] | log2 fold change [20]
RPS16 (UniProt P62249) | -0.107 | 0 | -0.353 | 0.214 | -0.118 | 0.172 | 0.021 | -0.023 | 0.055 | -0.088 | 0.279 | -0.026 | 0.07 | 0.207 | 0.053 | -0.019 | -0.078 | -0.048 | 0.107 | -0.066
RPS13 (UniProt P62277) | -0.053 | 0.076 | -0.548 | 0.403 | -0.201 | 0.296 | 0.021 | -0.013 | 0.247 | -0.195 | 0.342 | 0 | 0.017 | 0.221 | 0.088 | -0.051 | -0.237 | -0.089 | 0.204 | -0.184
RECQL (UniProt P46063) | 0.031 | 0.033 | 0.112 | -0.082 | 0.051 | -0.057 | 0.001 | 0.003 | -0.011 | 0.056 | 0.005 | -0.019 | 0.025 | 0.006 | -0.043 | -0.033 | 0.055 | -0.006 | -0.034 | 0.017
SCAF8 isoform 2 (UniProt Q9UPN6) | 0.085 | -0.011 | 0.1 | -0.018 | 0.053 | -0.098 | -0.039 | 0.065 | 0.003 | -0.181 | -0.024 | 0.019 | -0.032 | -0.208 | -0.212 | 0.069 | 0.064 | 0.008 | -0.027 | 0.023
RBM26 isoform 3 (UniProt Q5T8P6) | 0.066 | – | – | – | – | – | – | – | – | – | – | – | – | – | – | – | – | – | – | –
RETSAT (UniProt Q6NUM9) | -0.038 | 0.005 | -0.129 | -0.003 | 0.083 | 0.284 | -0.103 | 0.036 | 0.147 | -0.008 | -0.011 | -0.034 | 0.154 | -0.076 | -0.001 | 0.511 (active) | 0.045 | -0.002 | -0.052 | 0.182
RPS18 (UniProt P62269) | -0.022 | 0.033 | -0.244 | 0.222 | -0.076 | 0.129 | 0.016 | -0.002 | 0.105 | -0.074 | 0.214 | -0.015 | -0.001 | 0.198 | 0.069 | -0.054 | -0.088 | -0.001 | 0.031 | -0.022
SCG3 (UniProt Q8WXD2) | -0.069 | 0.074 | -0.089 | -0.109 | 0 | -0.101 | 0.075 | -0.194 | 0.124 | 0.171 | 0.075 | -0.027 | 0.172 | -0.098 | 0.151 | -0.032 | 0.147 | -0.037 | 0.044 | -0.01
RBM26 isoform 2 (UniProt Q5T8P6) | -0.012 | 0.03 | 0.374 | -0.154 | 0.022 | -0.056 | 0.036 | 0.136 | -0.036 | -0.089 | -0.003 | 0.058 | -0.088 | -0.432 | -0.176 | 0.021 | 0.12 | 0.168 | -0.033 | 0.045
RHOXF2 (UniProt Q9BQY4) | 0.027 | 0.001 | 0.073 | 0.018 | 0.04 | -0.045 | -0.029 | -0.092 | 0.008 | 0.009 | -0.05 | -0.215 (active) | 0.009 | -0.007 | 0.053 | -0.058 | 0.008 | -0.035 | 0.048 | 0.06
RAB8B (UniProt Q92930) | -0.212 | 0 | -0.046 | -0.345 | -0.028 | -0.086 | -0.076 | 0.005 | 0.034 | 0.01 | -0.008 | 0.085 | 0.059 | -0.036 | 0.015 | -0.043 | 0.031 | -0.016 | -0.088 | -0.062
SHCBP1 (UniProt Q8NEM2) | 0.092 | -0.077 | 0.043 | 0.119 | -0.021 | -0.124 | 0.098 | 0.169 | 0.02 | -0.096 | -0.017 | 0.041 | -0.207 | -0.459 (active) | -0.091 | 0.003 | 0.223 | 0.004 | 0.299 | 0.1
RPS4X (UniProt P62701) | -0.027 | 0.021 | -0.378 | 0.333 | -0.211 | 0.264 | 0.039 | -0.023 | 0.18 | -0.141 | 0.332 | 0 | 0.051 | 0.206 | 0.061 | -0.048 | -0.251 | -0.079 | 0.112 | -0.105
SAMD4B (UniProt Q5PRF9) | -0.102 | -0.527 (active) | -0.036 | 0.009 | -0.067 | -0.135 | -0.154 | 0.029 | 0.073 | -0.082 | -0.436 | 0.125 | -0.167 | -0.312 | -0.296 | 0.002 | -0.072 | -0.042 | 0.09 | –
RAB9A (UniProt P51151) | 0.007 | -0.119 | -0.006 | -0.044 | 0.04 | 0 | 0.018 | 0.016 | 0.018 | -0.168 | -0.073 | -0.021 | -0.01 | 0.012 | 0.002 | 0.002 | 0.104 | 0.001 | 0.001 | 0.002
SENP6 (UniProt Q9GZR1) | -0.016 | -0.015 | -0.134 | -0.002 | 0.024 | -0.056 | 0.02 | -0.046 | 0.006 | -0.046 | 0.015 | -0.015 | 0.007 | -0.038 | -0.028 | 0.063 | 0.046 | -0.013 | 0.025 | 0.053
RPS19 (UniProt P39019) | -0.12 | 0.023 | -0.309 | 0.182 | -0.11 | 0.201 | 0.033 | 0.018 | 0.05 | -0.081 | 0.242 | -0.026 | 0.046 | 0.181 | 0.083 | -0.021 | -0.11 | -0.068 | 0.055 | -0.037
